Compound activity as filed in PubChem.
MPTP block: blocks calcium-induced mitochondrial swelling; isolated mouse mitochondria, Ca2+ swelling absorbance, 30 min; inhibition, % at 10 µM; 360,000 compounds, 1.4% hits; AID 602449;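 active = inhibition of 50% or more, scaled per plate between neutral and stimulator controls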
Mdm2 MdmX PPI: disrupts the human Mdm2-MdmX interaction. AID 485346. 330,000 compounds, 3% hits. O15151+Q00987. SaOS-2 split-luciferase Mdm2/MdmX complementation, luminescence. inhibition, % at 8 µM;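 active = inhibition of at least 50% at 8 µM in the primary screen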
Target sequence (O15151 whole entry, looked up): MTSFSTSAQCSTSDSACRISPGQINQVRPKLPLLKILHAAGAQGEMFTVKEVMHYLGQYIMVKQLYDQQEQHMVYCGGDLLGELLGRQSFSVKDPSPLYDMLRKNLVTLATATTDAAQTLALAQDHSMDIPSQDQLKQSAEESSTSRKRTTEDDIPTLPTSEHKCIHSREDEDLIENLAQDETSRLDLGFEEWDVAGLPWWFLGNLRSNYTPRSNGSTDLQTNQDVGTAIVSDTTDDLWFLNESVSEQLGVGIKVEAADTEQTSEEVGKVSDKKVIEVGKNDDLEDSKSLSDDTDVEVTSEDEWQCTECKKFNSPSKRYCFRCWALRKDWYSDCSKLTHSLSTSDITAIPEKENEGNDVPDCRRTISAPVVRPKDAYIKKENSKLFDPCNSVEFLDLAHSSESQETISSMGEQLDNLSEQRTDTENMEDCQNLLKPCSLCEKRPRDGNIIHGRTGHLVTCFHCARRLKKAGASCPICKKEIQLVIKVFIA
Target sequence (Q00987 whole entry, looked up): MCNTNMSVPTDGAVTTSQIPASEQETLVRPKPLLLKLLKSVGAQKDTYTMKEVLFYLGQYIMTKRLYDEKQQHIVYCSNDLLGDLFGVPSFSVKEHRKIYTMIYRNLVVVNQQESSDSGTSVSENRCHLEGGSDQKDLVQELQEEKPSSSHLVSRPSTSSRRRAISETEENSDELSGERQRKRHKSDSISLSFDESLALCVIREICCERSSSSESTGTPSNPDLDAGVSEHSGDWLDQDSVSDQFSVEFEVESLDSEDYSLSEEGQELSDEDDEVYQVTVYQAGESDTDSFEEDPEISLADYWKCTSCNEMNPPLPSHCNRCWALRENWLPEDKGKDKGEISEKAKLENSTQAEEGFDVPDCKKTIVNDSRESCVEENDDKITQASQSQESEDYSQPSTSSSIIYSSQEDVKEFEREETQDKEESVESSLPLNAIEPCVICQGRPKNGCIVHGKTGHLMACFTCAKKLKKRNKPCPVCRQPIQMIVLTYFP
tim10-1 inh: growth inhibitors of tim10-1 mutant yeast; S. cerevisiae tim10-1 ts strain growth, BacTiter-Glo, 24 h; inhibition, % at 20 µM; 330,000 compounds, 2.2% hits; AID 463190;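 active = inhibition of at least 40%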;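 note: mutant grown at 25 °C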
TIM10 inh: inhibits growth of TIM10 yeast strain; 330,000 compounds, 1.4% hits; S. cerevisiae TIM10 strain growth, BacTiter-Glo luminescence, 24 h; inhibition, % at 10 µM;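 active = inhibition of 40% or more at the single tested concentration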;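 note: wild-type TIM10 isogenic control strain grown at permissive 25 °C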
tim23-1 inh: growth inhibitors of tim23-1 mutant yeast | S. cerevisiae tim23-1 growth, BacTiter-Glo luminescence, 24 h | inhibition, % at 20 µM | 330,000 compounds, 1.3% hits | AID 463212;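 active = growth inhibition of the mutant yeast at or above 50%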;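 note: temperature-sensitive mutant grown at 25 °C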
MPTP counter: membrane potential counter-screen of mitochondrial pore inhibitors. isolated mitochondria, Rhodamine 123 fluorescence. shares compounds with MPTP block. inhibition, % at 10 µM. 5,000 compounds, 78% hits; in the data active = inhibition above about 22%
MPTP abs DR: dose response confirmation of mitochondrial permeability transition pore inhibitors. isolated mitochondria swelling, absorbance. shares compounds with MPTP block. 780 compounds, 58% hits. IC50, µM; in the data active = IC50 below about 20 µM
MPTP counter DR: MPTP inhibitor counter-screen activity, dose response; shares compounds with MPTP block; isolated mitochondria counterscreen, fluorescence read-out; IC50, µM; 780 compounds, 49% hits; AID 651564; in the data active = IC50 below about 80 µM
Numbers stand for hits; - = inactive; . = not tested or not shown. Most compounds without a hit are left out; they make up all but 6.3% or so of the library.

SMILES	MPTP block	Mdm2 MdmX PPI	tim10-1 inh	TIM10 inh	tim23-1 inh	MPTP counter	others
COc1cc(CNc2ncnc3c2ncn3[C@H]2CN(Cc3cc(OC)c(OC)c(OC)c3)C[C@@H](CO)O2)cc(OC)c1OC	-	.	.	.	.	.
CCSc1sccc1C1C(C#N)=C(N)N(c2cccnc2)C2=C1C(=O)CC(C)(C)C2 (configuration not stated)	-	-	-	-	-	.
COc1cccc(-c2cc3nc(NCc4ccc(C)cc4C)n(C)c(=O)c3s2)c1	-	.	.	.	.	.
CC1(C)CC(=O)C=C(c2cccc(OC(=O)c3ccc(-c4ccccc4)cc3)c2)C1=O	-	.	.	.	.	.
O=C(CCN1C(=O)/C(=C/c2ccccc2)SC1=S)NCCCN1CCOCC1	74	-	-	-	-	-	MPTP abs DR=-;MPTP counter DR=63
CSCCNC(=O)C1(C)CCN1C(=O)c1ccc(C(C)(C)C)cc1 (configuration not stated)	-	.	.	.	.	.
O=C(CCN1C(=O)/C(=C\c2ccccc2)SC1=S)NNC(=O)c1ccncc1	53	-	-	-	-	-	MPTP abs DR=-;MPTP counter DR=-
C=CCOc1ccc(C[C@H](N)C(=O)NC[C@H]2O[C@@H](n3cnc4c(N)ncnc43)[C@H](O)[C@@H]2O)cc1	-	-	-	-	-	.
NCCOc1ccccc1Cc1ccccc1	69	-	-	-	-	-	MPTP abs DR=6.7;MPTP counter DR=-
CC1=C(C(=O)N(C(C)C)C(C)C)CC(CC(=O)NCC2CCCCC2)C(=O)N1Cc1ccc(C(C)(C)C)cc1 (configuration not stated)	-	.	.	.	.	.
Clc1ccc2c(SCC3CO3)c3ccccc3nc2c1 (configuration not stated)	-	.	.	.	.	.
COC1CCC2(C)C(=CCC3C4CC(O)CC4(C)CCC32)C1 (configuration not stated)	81	.	.	.	.	73
CCOC(=O)C1(CCOc2ccccc2)CCN(Cc2cccs2)CC1	52	-	-	-	-	-	MPTP abs DR=17;MPTP counter DR=48
Cc1ccc(/C=C2\SC(=S)N(/N=C/c3cc([N+](=O)[O-])ccc3O)C2=O)o1	72	-	-	-	-	-
COc1ccc(CCNCC(=O)Nc2ccc(C)c(S(=O)(=O)N(C)C)c2)cc1	68	-	-	-	-	-	MPTP abs DR=-;MPTP counter DR=74
COc1ccc(C(OCC(O)CNC(C)c2ccccc2)c2ccc(OC)cc2)cc1 (configuration not stated)	97	-	-	-	-	-	MPTP abs DR=7.5;MPTP counter DR=-
CCOC(=O)C1(Cc2ccccc2)CCCN(Cc2cnn(CC)c2)C1 (configuration not stated)	64	-	-	-	-	-	MPTP abs DR=-;MPTP counter DR=-
CC1=C(C(=O)OCc2ccccc2)C(c2ccc(C)cc2)NC(=O)N1 (configuration not stated)	-	.	.	.	.	.
COc1ccc(-c2cc3c(=O)n(CC(=O)NCCCN4CCN(Cc5ccccc5)CC4)ncn3n2)cc1	91	-	-	-	-	51
CCCc1nc2oc3c(NCC4CCCO4)ncnc3c2c2c1COC(C)(C)C2 (configuration not stated)	-	-	-	-	-	.
CN1/C(=C/C=C/c2n(C)c3cc([N+](=O)[O-])c([N+](=O)[O-])cc3[n+]2C)C(C)(C)c2ccccc21	81	.	.	.	.	-	MPTP abs DR=-;MPTP counter DR=<2.5
COc1ccc(S(=O)(=O)Nc2ccc3c(c2)C(=O)N([C@H](C)CO)C[C@H](C)[C@@H](CN(C)C(=O)Nc2c(C)noc2C)O3)cc1	-	-	-	-	-	.
COc1ccc(-c2cc3c(=O)n(CC(=O)Nc4cccc(Cl)c4)ncn3n2)cc1	-	-	-	-	-	.
O=C(CCN1C(=O)/C(=C\c2cccc(Br)c2)SC1=S)NCCCN1CCOCC1	65	-	-	-	-	-	MPTP abs DR=17;MPTP counter DR=17
Cc1cc(-c2ccc(C)c(S(=O)(=O)NCCCN3CCN(c4ccccc4F)CC3)c2)on1	72	-	-	-	-	85
SMILES	MPTP block	Mdm2 MdmX PPI	tim10-1 inh	TIM10 inh	tim23-1 inh	MPTP counter	others
CC(C)(C)NC(=O)CSc1nc2ccc(NC(=O)CSc3nnc(N)s3)cc2s1	67	-	-	-	-	25
Cc1ccc(NC(=O)CC(O)(C(F)(F)F)C(F)(F)F)cc1	64	-	-	-	-	82
CCC1(C)Cc2c(sc(NC(=S)NC(=O)c3ccccc3)c2C#N)CO1 (configuration not stated)	83	-	-	-	-	-	MPTP abs DR=-;MPTP counter DR=4.5
CCNC(=O)C1(C)CCCN(Cc2cccc3c(OC)cc(C(=O)OCC)cc23)C1 (configuration not stated)	-	.	.	.	.	.
Cc1ccc(OCC(=O)N2N=C(C(F)(F)F)CC2(O)C(C)(C)C)cc1C (configuration not stated)	79	-	-	-	-	65
NC(=O)CC(NC(=O)Cc1ccc(Br)cc1)c1ccc(NCCc2cccc(F)c2)c([N+](=O)[O-])c1 (configuration not stated)	-	-	-	-	-	.
NC(=O)c1ccc(Oc2ncc(C(F)(F)F)cc2Cl)cc1	-	-	-	-	-	.
COC(=O)C1(C(=O)OC)c2cc3c(cc2CN(S(=O)(=O)c2ccc(C)cc2)C1CC(C)=O)OCO3 (configuration not stated)	-	.	.	.	.	.
Cc1nc2ccccn2c1C(=O)NNS(=O)(=O)c1ccc(C(C)(C)C)cc1	76	-	-	-	-	72
C[C@H](CO)N1C[C@H](C)[C@@H](CN(C)C(=O)c2cccnc2)Oc2ncc(Br)cc2C1=O	-	.	.	.	.	.
CCOC(=O)N1CCN(S(=O)(=O)c2ccc(C(=O)N(CCCN(C)C)c3nc4c(F)cc(F)cc4s3)cc2)CC1	51	-	-	-	-	-	MPTP abs DR=19;MPTP counter DR=-
CCCS(=O)(=O)NC(=O)C1(C)CCCN(C(=O)c2ccccc2C(F)(F)F)C1 (configuration not stated)	-	.	.	.	.	.
NC(N)=NCCCC(NC(=O)c1ccccc1)C(=O)Nc1ccc2ccccc2c1 (configuration not stated)	81	-	-	-	-	-	MPTP abs DR=8.7;MPTP counter DR=-
COC(=O)N(C)C[C@H]1OCc2cnnn2CCCC(=O)N([C@@H](C)CO)C[C@H]1C	-	.	.	.	.	.
Cc1cc(-n2c(C)cc(C(=O)CSc3[nH]c(=O)cc(C(F)(F)F)c3C#N)c2C)no1	57	-	-	-	-	72
COC(=O)c1cncn1Cc1ccccc1	-	.	.	.	.	.
CCOC(=O)[C@]12CCCC=C1N(Cc1ccccc1)C(=O)[C@H](CC(=O)NCCCN1CCCC1=O)C2	-	.	.	.	.	.
Cc1ccc(F)cc1NCC(=O)Nc1ccc(Br)cc1	71	-	-	-	-	72
CCCCn1c(SCC(=O)c2ccccc2)nc2ccsc2c1=O	64	-	-	-	-	-	MPTP abs DR=-;MPTP counter DR=-
C[C@@H]1CN([C@H](C)CO)C(=O)CCCn2cc(nn2)CO[C@H]1CN(C)C(=O)Nc1ccc2c(c1)OCCO2	-	.	.	.	.	.
CCOC(=O)c1ccc(-n2[nH]c(-c3ccccc3)cc2=O)cc1	88	-	-	-	-	79
Cc1ccc(-c2nc3cnccn3c2Nc2ccc3c(c2)OCO3)cc1	-	-	-	-	-	.
CCC(c1nnnn1-c1ccc2c(c1)OCCO2)N1CCN(c2cc(C)ccc2C)CC1 (configuration not stated)	-	.	.	.	.	.
Cn1nccc1C(=O)NC1CCCc2c1cnn2-c1ccc(C(C)(C)C)cc1 (configuration not stated)	98	-	-	-	-	103
Cc1ccc(SCCNC(=S)Nc2cc(C)cc(C)c2)cc1	-	-	-	-	-	.
Cc1ccc(Cl)cc1-c1cc(C(=O)NCC2CCCCC2)[nH]n1	-	.	.	.	.	.
O=C(Nn1c(C2CCCCC2)nc2ccccc2c1=O)c1ccc(Cl)c([N+](=O)[O-])c1	72	-	-	-	-	83
O=[N+]([O-])c1cc(C(F)(F)F)ccc1NCCCCNS(=O)(=O)c1ccc(Cl)cc1	86	-	-	-	-	90
Cc1ccc(C(=O)NC2CCCc3c2cnn3-c2ccc(F)cc2F)cn1 (configuration not stated)	52	-	-	-	-	91
